Test results as given in paper PMC5700166.
Numbering of substitutions follows the chain as printed.

Experiments:
Assay in all cases: protein-binding microarray (PBM); PBM: ~300 nM protein, 6 mM HEPES pH 7.8, 80 mM KCl, 0.5 mM EDTA, 0.5 mM EGTA, 6% glycerol, 35 ng/ul poly-dIdC, 1% milk, 1 h, room temperature; Ap Aiptasia and Nv Nematostella (sea anemones) / Co Capsaspora / Aq Amphimedon (sponge) / Dm Drosophila / Hu human; RHD is the Rel homology domain; high values mean tight binding
Details in all cases: dsDNA, one strand shown
GST-Dm-Relish = biological target: T1, GST-Dm-Relish (Drosophila melanogaster, UniProt Q94527 99-473)
T1 sequence: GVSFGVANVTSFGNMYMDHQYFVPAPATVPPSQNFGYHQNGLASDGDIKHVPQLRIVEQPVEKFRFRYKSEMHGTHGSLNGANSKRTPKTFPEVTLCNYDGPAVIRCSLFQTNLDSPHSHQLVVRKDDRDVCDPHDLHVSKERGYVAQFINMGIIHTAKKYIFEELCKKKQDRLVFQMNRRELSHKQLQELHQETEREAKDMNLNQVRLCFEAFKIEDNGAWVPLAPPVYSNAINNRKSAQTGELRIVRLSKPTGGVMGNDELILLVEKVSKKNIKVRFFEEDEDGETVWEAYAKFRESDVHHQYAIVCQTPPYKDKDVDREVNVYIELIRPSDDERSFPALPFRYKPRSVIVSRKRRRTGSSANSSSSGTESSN

GST-Aq-NF-kB = biological target: T2, GST-Aq-NF-kB (Amphimedon queenslandica, UniProt A9Y5G7 2-389)
T2 sequence: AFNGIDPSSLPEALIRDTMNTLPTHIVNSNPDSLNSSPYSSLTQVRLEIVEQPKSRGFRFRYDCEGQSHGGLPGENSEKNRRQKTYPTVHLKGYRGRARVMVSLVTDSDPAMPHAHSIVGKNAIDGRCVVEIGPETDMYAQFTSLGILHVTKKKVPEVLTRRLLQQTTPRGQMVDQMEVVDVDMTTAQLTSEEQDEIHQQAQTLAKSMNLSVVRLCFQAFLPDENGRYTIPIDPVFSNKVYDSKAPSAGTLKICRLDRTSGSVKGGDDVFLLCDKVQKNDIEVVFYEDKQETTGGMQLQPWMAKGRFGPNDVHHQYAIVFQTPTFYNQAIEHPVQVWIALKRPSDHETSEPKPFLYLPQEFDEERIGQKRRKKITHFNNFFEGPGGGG

GST-Hu-p50 = GST-Hu-p50 (Homo sapiens, UniProt P19838 7-356)
GST-Hu-p50, sequence (P19838 7-356): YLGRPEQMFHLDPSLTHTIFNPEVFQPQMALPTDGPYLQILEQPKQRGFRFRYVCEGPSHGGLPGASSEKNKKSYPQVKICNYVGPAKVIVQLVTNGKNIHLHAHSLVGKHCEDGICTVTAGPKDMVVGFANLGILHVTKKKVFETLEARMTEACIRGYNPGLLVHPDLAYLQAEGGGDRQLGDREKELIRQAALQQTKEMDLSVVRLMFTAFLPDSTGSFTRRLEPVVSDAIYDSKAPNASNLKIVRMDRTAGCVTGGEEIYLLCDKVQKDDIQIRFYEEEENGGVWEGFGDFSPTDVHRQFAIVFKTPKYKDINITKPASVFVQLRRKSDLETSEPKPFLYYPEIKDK

GST-Ap-NF-kB RHD = biological target: T3, GST-Ap-NF-kB RHD (Exaiptasia pallida (Aiptasia), UniProt A0A913YAJ5 2-422)
T3 sequence: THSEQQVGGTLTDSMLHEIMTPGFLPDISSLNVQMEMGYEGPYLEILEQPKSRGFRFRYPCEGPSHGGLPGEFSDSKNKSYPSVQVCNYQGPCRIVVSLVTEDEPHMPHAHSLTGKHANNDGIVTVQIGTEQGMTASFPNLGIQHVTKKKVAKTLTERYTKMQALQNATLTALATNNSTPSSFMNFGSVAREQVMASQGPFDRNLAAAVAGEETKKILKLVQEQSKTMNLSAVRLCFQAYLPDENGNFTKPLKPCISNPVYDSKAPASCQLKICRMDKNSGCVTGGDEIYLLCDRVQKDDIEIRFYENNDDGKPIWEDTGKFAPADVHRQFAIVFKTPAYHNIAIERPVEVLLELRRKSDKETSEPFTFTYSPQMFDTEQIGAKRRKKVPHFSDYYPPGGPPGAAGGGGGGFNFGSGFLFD

GST-Co-NF-kB = biological target: T4, GST-Co-NF-kB (Capsaspora owczarzaki, UniProt F1ARL5 200-546)
T4 sequence: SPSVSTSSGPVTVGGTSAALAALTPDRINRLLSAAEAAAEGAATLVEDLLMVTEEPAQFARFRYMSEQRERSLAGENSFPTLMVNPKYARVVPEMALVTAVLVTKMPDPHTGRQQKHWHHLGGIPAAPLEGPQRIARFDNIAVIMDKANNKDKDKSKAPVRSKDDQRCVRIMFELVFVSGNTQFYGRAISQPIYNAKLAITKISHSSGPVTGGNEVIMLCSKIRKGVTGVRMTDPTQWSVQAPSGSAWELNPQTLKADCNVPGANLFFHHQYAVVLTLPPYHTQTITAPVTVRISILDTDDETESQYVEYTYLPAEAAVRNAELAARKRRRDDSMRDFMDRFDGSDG

[1] = biological target: T5, GST-Nv-NF-kB (Cys allele) (Nematostella vectensis, UniProt E5G601 2-411)
T5 sequence: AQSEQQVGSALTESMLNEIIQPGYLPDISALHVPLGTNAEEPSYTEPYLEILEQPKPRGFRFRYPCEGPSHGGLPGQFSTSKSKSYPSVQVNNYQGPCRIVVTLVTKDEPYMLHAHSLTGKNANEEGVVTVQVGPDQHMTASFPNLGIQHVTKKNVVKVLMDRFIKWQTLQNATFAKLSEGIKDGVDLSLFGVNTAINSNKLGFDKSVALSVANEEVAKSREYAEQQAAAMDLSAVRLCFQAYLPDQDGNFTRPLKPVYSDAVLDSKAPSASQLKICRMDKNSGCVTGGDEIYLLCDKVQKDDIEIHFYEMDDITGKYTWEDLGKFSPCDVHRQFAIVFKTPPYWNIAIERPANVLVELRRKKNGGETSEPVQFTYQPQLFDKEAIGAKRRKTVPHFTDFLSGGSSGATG

[2] = biological target: T6, GST-Nv-NF-kB (Ser allele) (Nematostella vectensis, UniProt A7UNT2 2-411)
T6 sequence: T5 sequence with Q21R, C66S, S207N, E215Q, V217A, E225K, A268E, D399E

Q: With “CCGATTAACATCACGGCCTTTCCTGATGTTAATCGGGTCTTGATTCGCTTGACGCTGCTG” as the sequence, how does the binding signal (GST-Dm-Relish) read?
A: 1.05 z-score

Q: And the binding signal (GST-Aq-NF-kB)?
A: 1.82 z-score

Q: How did the binding signal (GST-Hu-p50) turn out when “CCGATTAACATCACCTTTTACATTGATGTTAATCGGGTCTTGATTCGCTTGACGCTGCTG” was run?
A: 1.53 z-score

Q: Which results are given for “CCGATTAACATCAGGAAGGGCGGTGATGTTAATCGGGTCTTGATTCGCTTGACGCTGCTG”?
A: binding signal (GST-Ap-NF-kB RHD): 1.05 z-score; binding signal (GST-Co-NF-kB): 1.08 z-score; binding signal (GST-Hu-p50): 1.07 z-score

Q: With “CCGATTAACATCAGGATTTTCCATGATGTTAATCGGGTCTTGATTCGCTTGACGCTGCTG” as the sequence, how does the binding signal (GST-Dm-Relish) read?
A: 1.28 z-score

Q: And the binding signal (GST-Aq-NF-kB)?
A: 2.57 z-score

Q: How did the binding signal (GST-Hu-p50) turn out when “CCGATTAACATCAGGGCCAAAAATGATGTTAATCGGGTCTTGATTCGCTTGACGCTGCTG” was run?
A: 1.38 z-score

Q: Which results are given for “CCGATTAACATCATGTTTGCGGGTGATGTTAATCGGGTCTTGATTCGCTTGACGCTGCTG”?
A: binding signal (GST-Ap-NF-kB RHD): 1.22 z-score; binding signal (GST-Co-NF-kB): 1.02 z-score; binding signal (GST-Hu-p50): 1.53 z-score

Q: Which binding signal [1] does the source give for “CCGATTAACATCACGGAAAAAACTGATGTTAATCGGGTCTTGATTCGCTTGACGCTGCTG” here?
A: 1.12 z-score

Q: And the binding signal [2]?
A: 1.13 z-score

Q: And the binding signal (GST-Co-NF-kB)?
A: 1.37 z-score

Q: What about the binding signal (GST-Dm-Relish) of the same sequence?
A: 1.6 z-score

Q: What about the binding signal (GST-Hu-p50) of the same sequence?
A: 1.36 z-score

Q: “CCGATTAACATCACCTTGTGATCTGATGTTAATCGGGTCTTGATTCGCTTGACGCTGCTG” was tested. Which binding signal (GST-Hu-p50) did it give?
A: 1.21 z-score

Q: What does the source list for “CCGATTAACATCACCGAGTTAGTTGATGTTAATCGGGTCTTGATTCGCTTGACGCTGCTG”?
A: binding signal [1]: 1.15 z-score; binding signal (GST-Hu-p50): 1.5 z-score

Q: Which binding signal (GST-Ap-NF-kB RHD) does the source give for “CCGATTAACATCAGGAAATGGGATGATGTTAATCGGGTCTTGATTCGCTTGACGCTGCTG” here?
A: 1.33 z-score

Q: “CCGATTAACATCACGGTGTGGGTTGATGTTAATCGGGTCTTGATTCGCTTGACGCTGCTG” was tested. Which binding signal (GST-Co-NF-kB) did it give?
A: 1.37 z-score

Q: For “CCGATTAACATCACGTGGGGCGTTGATGTTAATCGGGTCTTGATTCGCTTGACGCTGCTG”, which binding signal [1] is on record?
A: 1.36 z-score

Q: What does the source list for “CCGATTAACATCAATTAGGTGGGTGATGTTAATCGGGTCTTGATTCGCTTGACGCTGCTG”?
A: binding signal (GST-Ap-NF-kB RHD): 1.19 z-score; binding signal (GST-Co-NF-kB): 1.13 z-score

Q: For “CCGATTAACATCATGGGGTGTGCTGATGTTAATCGGGTCTTGATTCGCTTGACGCTGCTG”, which binding signal (GST-Ap-NF-kB RHD) is on record?
A: 1.12 z-score

Q: What about the binding signal (GST-Co-NF-kB) of the same sequence?
A: 1.28 z-score

Q: Which binding signal (GST-Ap-NF-kB RHD) does the source give for “CCGATTAACATCACCCCGAACGCTGATGTTAATCGGGTCTTGATTCGCTTGACGCTGCTG” here?
A: 1.59 z-score

Q: And the binding signal (GST-Co-NF-kB)?
A: 2.02 z-score

Q: With “CCGATTAACATCACACTGTTCAGTGATGTTAATCGGGTCTTGATTCGCTTGACGCTGCTG” as the sequence, how does the binding signal [2] read?
A: 1.06 z-score

Q: “CCGATTAACATCAGCCATATTTGTGATGTTAATCGGGTCTTGATTCGCTTGACGCTGCTG” was tested. Which binding signal (GST-Co-NF-kB) did it give?
A: 1.13 z-score

Q: “CCGATTAACATCATCCCTTGTCATGATGTTAATCGGGTCTTGATTCGCTTGACGCTGCTG” was tested. Which binding signal (GST-Ap-NF-kB RHD) did it give?
A: 1.2 z-score

Q: Which results are given for “CCGATTAACATCACCCCATCTCGTGATGTTAATCGGGTCTTGATTCGCTTGACGCTGCTG”?
A: binding signal (GST-Ap-NF-kB RHD): 1.2 z-score; binding signal (GST-Co-NF-kB): 2.11 z-score; binding signal (GST-Dm-Relish): 1.42 z-score

Q: With “CCGATTAACATCAGCATTCCCAATGATGTTAATCGGGTCTTGATTCGCTTGACGCTGCTG” as the sequence, how does the binding signal [1] read?
A: 1.29 z-score

Q: What about the binding signal (GST-Co-NF-kB) of the same sequence?
A: 1.08 z-score

Q: Which binding signal (GST-Ap-NF-kB RHD) does the source give for “CCGATTAACATCAATAGTACCGATGATGTTAATCGGGTCTTGATTCGCTTGACGCTGCTG” here?
A: 1.43 z-score

Q: And the binding signal [1]?
A: 1.03 z-score

Q: And the binding signal [2]?
A: 3 z-score

Q: “CCGATTAACATCACCCGGCGCAGTGATGTTAATCGGGTCTTGATTCGCTTGACGCTGCTG” was tested. Which binding signal (GST-Ap-NF-kB RHD) did it give?
A: 1.17 z-score

Q: And the binding signal (GST-Co-NF-kB)?
A: 2.3 z-score

Q: Which binding signal [1] does the source give for “CCGATTAACATCAGCTTGGGAAATGATGTTAATCGGGTCTTGATTCGCTTGACGCTGCTG” here?
A: 1.84 z-score

Q: What about the binding signal (GST-Co-NF-kB) of the same sequence?
A: 2.33 z-score

Q: What does the source list for “CCGATTAACATCAATTTGGGAAATGATGTTAATCGGGTCTTGATTCGCTTGACGCTGCTG”?
A: binding signal [1]: 2.58 z-score; binding signal (GST-Co-NF-kB): 1.92 z-score

Q: With “CCGATTAACATCAACGTGATTTGTGATGTTAATCGGGTCTTGATTCGCTTGACGCTGCTG” as the sequence, how does the binding signal (GST-Co-NF-kB) read?
A: 1.11 z-score
